In PubChem BioAssay (NCATS):
Results filed as inconclusive are left out. Active and inactive are the calls of the source. The call rests on the fitted dose curve; in most records, active means well fitted cell-killing curve with a large enough effect; inconclusive means small, poorly fitted or top-dose-only effect, or effect the other way; inactive means no such curve, though single readings can be large or run the other way.

Columns and labels:
[1] = Quantitative High-Throughput drug screen in 47 multiple myeloma cell lines against the NCATS MIPE library collection: KMS28PE_JCRB cell viability assay (AID 1918983); further: nearly all actives have a fitted effect of over 35% in size
In short: (§1)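 Inhibition of viability over 48 h was scored by ATP content (CellTiter-Glo) in 500-cell wells. Zero and full viability were defined by media-only and DMSO-only wells.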

[2] = Quantitative High-Throughput drug screen in 47 multiple myeloma cell lines against the NCATS MIPE library collection: KMS34_JCRB cell viability assay (AID 1918985); further: nearly all actives have a fitted effect of over 40% in size
In short: as §1

[3] = Quantitative High-Throughput drug screen in 47 multiple myeloma cell lines against the NCATS MIPE library collection: OCIMY7_PLB cell viability assay (AID 1918987); further: nearly all actives have a fitted effect of over 65% in size
In short: as §1

[4] = Quantitative High-Throughput drug screen in 47 multiple myeloma cell lines against the NCATS MIPE library collection: OPM1_PLB cell viability assay (AID 1918989); further: nearly all actives have a fitted effect of over 40% in size
In short: as §1

[5] = Quantitative High-Throughput drug screen in 47 multiple myeloma cell lines against the NCATS MIPE library collection: SKMM1_PLB cell viability assay (AID 1919863); conditions: SKMM1 myeloma viability, CellTiter-Glo ATP, 48 h; viability: stronger effect = lower value; further: nearly all actives have a fitted effect of over 35% in size; on viability: series mostly up to about 46 µM
In short: as §1

[6] = Quantitative High-Throughput drug screen in 47 multiple myeloma cell lines against the NCATS MIPE library collection: U266_ATCC cell viability assay (AID 1919864); further: nearly all actives have a fitted effect of over 35% in size
In short: as §1

[7] = Quantitative High-Throughput drug screen in 47 multiple myeloma cell lines against the NCATS MIPE library collection: XG6_PLB cell viability assay (AID 1919865); further: nearly all actives have a fitted effect of over 40% in size
In short: as §1

[8] = Quantitative High-Throughput drug screen in 47 multiple myeloma cell lines against the NCATS MIPE library collection: L363_DSMZ cell viability assay (AID 1918984); further: nearly all actives have a fitted effect of over 40% in size
In short: as §1

[9] = Quantitative High-Throughput drug screen in 47 multiple myeloma cell lines against the NCATS MIPE library collection: OCIMY5_PLB cell viability assay (AID 1918988); further: nearly all actives have a fitted effect of over 65% in size
In short: as §1
Potency means the concentration at half of the fitted maximal effect.

O=C(NCC1CN(c2ccc(N3CCOCC3=O)cc2)C(=O)O1)c1ccc(Cl)s1 (stereo unspecified)
inactive: Potency [1] | Potency [2] | Potency [3] | Potency [4] | viability [5] 135% | Potency [6] | Potency [7]

CC(C)OC(=O)C(C(=O)OC(C)C)=C1SC=CS1
inactive: Potency [1] | Potency [8] | Potency [3] | Potency [7]

Cc1cccc(N(C)C(=S)Oc2ccc3ccccc3c2)c1
active: Potency [6] 20.9 µM
inactive: Potency [1] | Potency [2] | Potency [4] | viability [5] 112% | Potency [7]

CNS(=O)(=O)CCc1ccc2[nH]cc(C3CCN(C)CC3)c2c1
inactive: Potency [1]
active: Potency [8] 23.5 µM | Potency [3] 0.332 µM | Potency [9] 1.18 µM | Potency [5] 4.18 µM | Potency [7] 0.372 µM

CCC(=O)O[C@]1(C(=O)CCl)[C@@H](C)C[C@H]2[C@@H]3CCC4=CC(=O)C=C[C@]4(C)[C@@]3(F)[C@@H](O)C[C@@]21C
active: Potency [8] 0.0093 µM | Potency [9] 1.32 µM
inactive: Potency [1] | Potency [2] | Potency [4] | viability [5] 109% | Potency [7]

NC(=O)c1ccc2[nH]ccc2c1
inactive: Potency [1] | Potency [2] | Potency [6] | Potency [7]

CNCC[C@H](Oc1cccc2ccccc12)c1cccs1
active: Potency [1] 18.7 µM | Potency [3] 0.59 µM | Potency [9] 2.35 µM | Potency [4] 8.33 µM | Potency [6] 2.35 µM | Potency [7] 0.59 µM

CC1CC2C3CCC4=CC(=O)C=C[C@]4(C)[C@@]3(F)[C@@H](O)C[C@]2(C)[C@@]1(O)C(=O)CO (stereo partly specified)
active: Potency [1] 0.0935 µM | Potency [9] 2.64 µM | Potency [4] 2.35 µM
inactive: Potency [7]

CC(N)C12CC3CC(CC(C3)C1)C2 (stereo unspecified)
inactive: Potency [1] | Potency [2] | viability [5] 118% | Potency [7]

CC1=NN(c2ccccc2)C(=O)C1
active: Potency [7] 7.43 µM
inactive: Potency [1] | Potency [3] | Potency [4]

Cc1noc(NS(=O)(=O)c2ccc(N)cc2)c1C
inactive: Potency [1] | Potency [9] | Potency [4] | Potency [7]

CS(=O)(=O)c1ccc([C@@H](O)[C@@H](CO)NC(=O)C(Cl)Cl)cc1
inactive: Potency [1] | Potency [6]
active: Potency [7] 18.7 µM

CC[C@H](NC(C)C)[C@H](O)c1ccc(O)c2[nH]c(=O)ccc12
active: Potency [9] 0.0833 µM
inactive: Potency [8] | Potency [6] | Potency [7]

COc1nc(N)nc2c1ncn2[C@@H]1O[C@H](CO)[C@@H](O)[C@@H]1O
inactive: Potency [8] | Potency [9] | Potency [4] | viability [5] 124% | Potency [7]
active: Potency [6] 16.6 µM

Cc1oc(=O)oc1CN1CCN(c2cc3c(cc2F)c(=O)c(C(=O)O)c2n3C(C)S2)CC1 (stereo unspecified)
inactive: Potency [3] | Potency [4] | Potency [6]

O=c1oc2c(O)c(O)cc3c(=O)oc4c(O)c(O)cc1c4c23
inactive: Potency [1] | Potency [4] | Potency [6]

CN(C)CCc1c[nH]c2ccc(CS(=O)(=O)N3CCCC3)cc12
inactive: Potency [2] | Potency [9] | viability [5] 119% | Potency [6]

COc1ccc(C(=O)CC(=O)c2ccc(C(C)(C)C)cc2)cc1
active: Potency [8] 6.62 µM | Potency [3] 3.72 µM | Potency [9] 2.64 µM | Potency [4] 7.43 µM | Potency [5] 5.9 µM | Potency [6] 5.26 µM | Potency [7] 0.743 µM

CC(=O)CC(c1ccccc1)c1c(O)c2ccccc2oc1=O (stereo unspecified)
inactive: Potency [2] | Potency [3] | Potency [7]

NCCCC(O)(P(=O)(O)O)P(=O)(O)O
inactive: Potency [1] | viability [5] 137%

CNC(=O)c1cc(Oc2ccc(NC(=O)Nc3ccc(Cl)c(C(F)(F)F)c3)cc2)ccn1
active: Potency [8] 6.62 µM | Potency [2] 20.9 µM | Potency [3] 3.32 µM | Potency [9] 23.5 µM | Potency [4] 10.5 µM | Potency [5] 29.6 µM | Potency [6] 23.5 µM | Potency [7] 0.148 µM

CC(=O)[C@H]1CC[C@H]2[C@@H]3CC=C4C[C@@H](O)CC[C@]4(C)[C@H]3CC[C@]12C
inactive: Potency [2] | viability [5] 123% | Potency [7]

CC(C)NCC(O)c1ccc(NS(C)(=O)=O)cc1 (stereo unspecified)
inactive: Potency [1] | Potency [4] | viability [5] 159% | Potency [7]
